This is a sample that favours compounds with a hit; in the whole collection about 7.9% have one here.
HCV inhibitor – HCV inhibition; Huh7.5.1 HCVcc-Cre infection, luciferase reporter, 44 h; Potency, µM (top dose mostly 41.8 µM), inactives show at the top dose activity change, negative = inhibition, hits mostly inhibitors; hit rate 3.4% among 340,000; active = well fitted inhibition curve with a large enough effect; inconclusive = small, poorly fitted or top-dose-only effect, or another doubt; inactive = no such curve, though single readings can be large or run the other way; also: potency is read from the fitted curve at half-maximal effect
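Infectious HCVcc-Cre (~0.5 moi) was added to cells just after compound, with cells seeded 4 h earlier at 1,000 per well. Luciferase activity after 44 h culture reported infection; substrate was incubated 15 min at room temperature before reading.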
HCMV antiviral – inhibitors of human cytomegalovirus; HFF cells, HCMV-luciferase reporter, 72 h; hits give low values; activity change, negative = inhibition, % at 57.5 µM; AID 1259415; hit rate 4.5% among 410,000; in the data active = activity change below about -60%; inconclusive = no clear call, values can overlap the other calls; inactive = above about -39%
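Compounds were evaluated in HFFs infected with an HCMV luciferase reporter virus (MOI 1 PFU/cell). Luciferase in lysates collected 72 h post infection served as the replication measure.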
LASV entry inh – blocks Lassa virus binding to or entry into cells | Lassa virus pseudotype entry inhibition, cell reporter | Potency, µM (highest dose often 37.9 µM), inactives show at the highest dose activity change, negative = inhibition, usual class: inhibitors | hit rate 1.2% among 300,000; calls by dose curve; tested in HEK293 cells; also: potency is read from the fitted curve at half-maximal effect; nearly all actives have a fitted effect of over 50% in size
Marburg entry inh – Marburg virus entry inhibition. Potency, µM (doses to about 37.8 µM), for inactives: top-dose activity change, negative = inhibition, usual class: inhibitors. Marburg virus pseudotyped entry inhibition, cell reporter. hit rate 1.8% among 300,000; calls by dose curve; tested in HEK293 cells; also: potency is read from the fitted curve at half-maximal effect
FMDV antiviral – foot and mouth disease virus antiviral activity; AID 1159524; Potency, µM (top dose mostly 57.9 µM), for inactives: at the top dose activity change, negative = inhibition, hits mostly inhibitors; FMDV antiviral cell-based qHTS; hit rate 1.2% among 410,000; calls by dose curve; tested in HEK293T cells; also: read-out not given here; potency is read from the fitted curve at half-maximal effect; nearly all actives have a fitted effect of over 45% in size
* = called active by the depositor; u = inconclusive; x = no result shown; [ ] = remark or other dose. % is scaled to controls: 0 for no effect and ±100 for the full control effect.

SMILES	HCV inhibitor	HCMV antiviral	LASV entry inh	Marburg entry inh	FMDV antiviral
CCCCCN(C(=O)CCC(=O)OCc1ccccc1Cl)c1c(N)n(CCCC)c(=O)[nH]c1=O	x	-2.2	-20.0%	u	12.1%
CCCCc1c(-c2ccc(F)cc2)ncn1CCc1ccccc1OC	x	-61.8*	x	x	25.1µM*
Cc1sc2ncnc(N/N=C/c3ccc(O)cc3)c2c1C	11.2µM*	-26.1	u	u	5.2%
CCOc1ccccc1OCC(=O)Nc1cc(S(=O)(=O)N2CCCCC2)ccc1N1CCN(CC)CC1	u	2.3	-0.8%	u	-22.4%
COc1cccc(C2NC(=S)NC3=C2CCc2ccccc23)c1 (stereo not given)	u	u	7.3%	2.6%	-2.4%
Cc1cccc(Nc2nc(N)c([N+](=O)[O-])c(N3CCC(C)CC3)n2)c1	u	-37.8	u	u	25.1µM*
Cc1cccc(C(=O)NCC(=O)N2CC=C(c3ccccc3)CC2)c1	5.62µM*	11.6	x	x	1.2%
CC(CCC(=O)OC[C@H]1O[C@H](C#Cc2ccccc2)C=C[C@H]1Oc1ccc(C)cc1)=NO[C@@H](C)CN1CCCCc2nc(C)c(C)cc21	x	x	x	-16.3%[14.2 µM]	x
CCCCCNCc1ccc(OCc2ccc(Cl)nc2)c(OC)c1	1.1%	-2.0	-9.8%	u	-5.9%
COc1ccc(CNC(=O)CN(Cc2ccccc2)S(=O)(=O)c2ccc(Cl)cc2)cc1	10µM*	-17.2	-18.1%	-11.7%	u
N#C/C(=C(/O)CCl)c1nc2c(s1)CCc1ccccc1-2	u	41.9	11.8%	20.5%[46.1 µM]	25.1µM*
CCN(CC)C(=O)c1c(-c2ccccc2)c(-c2ccccc2)nn(C)c1=O	x	-34.8	-13.2%[46.1 µM]	u	-5.5%
Cc1nn(C)cc1CN(C)C(=O)c1nn2c(c1Br)NC(c1cccs1)CC2C(F)(F)F (stereo not given)	-18.5%	-31.4	-18.1%[46.1 µM]	u	-13.3%
CC(=O)Nc1cccc(Oc2nc(C(F)(F)F)nc3ccccc23)c1	-14.1%	-22.1	24.2%[46.1 µM]	0.4%[46.1 µM]	-19.0%
OC[C@H]1O[C@H](C#Cc2ccccc2)C=C[C@@H]1O	x	x	u	19.6%[14.2 µM]	x
C1=C(c2ccc3c(c2)CN(Cc2cccn2-c2ncccn2)CCO3)Cc2ccccc21	x	x	x	x	-10.2%
Cc1cccc(N2CCN(C(=O)CCNS(=O)(=O)c3ccc4c(c3)oc(=O)n4C)CC2)c1C	u	-39.0	u	u	u
Cc1onc(-c2c(Cl)cccc2Cl)c1C(=O)ONC(=O)c1cc(C(F)(F)F)cc(C(F)(F)F)c1	-8.3%	-98.7*	10.0%	15.8%	u
Cc1cc(/C=N/NC(=O)c2c(Br)cnn2C)c(C)n1-c1cccc(Br)c1	7.7%	-65.5*	u	u	u
CCOc1cc(C(=S)N2CCOCC2)ccc1OC(=O)c1cccc(C)c1	11.2µM*	57.8	x	x	u
COC(=O)C(C)N1C(=O)S/C(=C/c2cc(C)n(C(C)C)c2C)C1=O (stereo not given)	10µM*	14.0	-26.9%	u	-22.6%
NS(=O)(=O)c1ccc(CCNC(=O)c2ccc3nc(CCc4ccccc4)oc3c2)cc1	x	-24.7	-7.5%[46.1 µM]	x	10.2%
COc1cccc(CNc2nc3ccccc3c3nc(-c4cccc(C)c4)nn23)c1	x	87.7	x	u	30.1%
CC(NCC(O)COCCC12CC3CC(CC(C3)C1)C2)c1ccccc1 (stereo not given)	7.94µM*	-98.4*	u	11.6µM*	31.6µM*
O=S(=O)(Nc1cccc(-c2ccc(N3CCOCC3)nn2)c1)c1ccc(F)cc1F	x	64.5	17.3%[46.1 µM]	x	27.6%
SMILES	HCV inhibitor	HCMV antiviral	LASV entry inh	Marburg entry inh	FMDV antiviral
Cc1ccc(S(=O)(=O)N(CC(=O)NCc2ccco2)C2CCCCC2)cc1	3.55µM*	64.0	-19.7%	-13.0%	x
CC(Sc1nc(-c2ccc(F)cc2)cs1)C(=O)N1c2ccccc2CC1C (stereo not given)	22.4µM*	-8.8	u	u	u
CC(C)[C@@H](OCc1ccccc1)[C@H](C)CO/N=C1/[C@H]2OC2[C@@H](O)[C@H]2[C@H]1CCn1c(=O)n(-c3ccccc3)c(=O)n12 (stereo not given in full)	x	x	x	24.7%[14.2 µM]	x
COC(=O)C/C=C/[C@@H](C)[C@@H](/C=N/OC[C@@H](O)COCc1ccco1)OC	x	x	x	-14.0%[14.2 µM]	x
CC(=O)N1c2ccc(S(=O)(=O)N3CCC(C(=O)Nc4cccc(C)n4)CC3)cc2CC1C (stereo not given)	1.26µM*	-86.7*	x	x	-19.1%
Cc1cccc(-c2nc3c4ccccc4nc(NCCc4ccccc4)n3n2)c1	x	84.5	x	14.7%[46.1 µM]	14.3%
CSc1nccc(-c2cc(Cl)c3c(c2)CC(CNC(=O)c2nonc2C)O3)n1 (stereo not given)	x	x	x	x	-13.2%
O=C(Nc1cccc2ccccc12)N1CCOCC1	-24.1%	59.7	0.2%	-0.7%	-7.9%
CCCCc1c(-c2ccc(OC)cc2)ncn1CCc1ccccc1OC	x	-85.4*	x	x	22.4µM*
Cn1c(/C(C#N)=C/c2ccc(C(F)(F)F)cc2)nc2ccccc21	x	18.6	10.2%[46.1 µM]	x	-19.6%
C(=NN=C(NN=Cc1cccs1)NN=Cc1cccs1)c1cccs1	10µM*	-2.3	u	u	-6.7%
COCCn1c(=O)[nH]c2cc(C(=O)OC)ccc2c1=O	12.3%	-7.3	13.9%	4.4%	-0.8%
CN1Cc2c(N3CCOCC3)nc3sc(C#N)c(N)c3c2CC1(C)C	-8.5%	31.7	u	-9.6%[46.1 µM]	-21.6%
CCc1ccc2oc(-c3ccc(C)c(NC(=O)c4cc([N+](=O)[O-])ccc4N4CCOCC4)c3)nc2c1	x	u	-10.1%[46.1 µM]	u	-7.5%
CC1CC(C)CN(S(=O)(=O)c2ccc(C(=O)Nc3nnc(-c4cccs4)o3)cc2)C1 (stereo not given)	u	-70.2*	u	7.94µM*	-21.7%
O=C(COc1ccccc1F)Nc1ccc(Cl)c(-c2nc3ccccc3[nH]2)c1	x	-36.2	-24.1%[46.1 µM]	-21.1%[46.1 µM]	-3.6%
CC(=O)c1cccc(NC(=O)c2ccc(CN3CCc4ccccc4C3)cc2)c1	11.2µM*	-5.2	x	x	u
Cc1cccc(N2CCN(C(=O)c3cnn(-c4cccc(Cl)c4C)c3C3CCNCC3)CC2)c1C	x	-98.6*	u	x	-18.9%
CC(C)Cn1cc(NC(=O)NCc2ccccc2Cl)c2ccccc2c1=O	x	-9.2	u	x	-19.5%
COc1cccc(NC(=O)c2ccc(CN3CCc4ccccc4C3)cc2)c1	1µM*	u	x	x	-21.6%
CCCC(=O)Nc1ccc(C(=O)NNC(=O)c2cccc([N+](=O)[O-])c2)cc1	-3.1%	37.7	13.6%	u	2.8%
O=C(c1ccccc1C(=O)N1CCN(c2ccc(F)cc2)CC1)N1CCN(c2ccc(F)cc2)CC1	-3.9%	-24.4	u	u	22.4µM*
COc1ccc(NC(=O)c2c(C)oc3ccc(O)c(CN4CCC(C)CC4)c23)cc1	x	u	u	11.2µM*	-12.4%
CCOC(=O)CN1C(=O)C(Sc2n[nH]c(-c3ccc(C)cc3)n2)CCc2ccccc21 (stereo not given)	u	u	u	u	28.2µM*
COc1ccc(NC(=O)CCN2CCN(c3ccc(F)cc3)CC2)cc1	-3.5%	-75.6*	x	x	1.0%
CSc1ccccc1NC(=O)c1ccc(N2CCCC2=O)cc1	-24.0%	-13.5	x	x	40.6%
COCc1ccc(CN2CCC(C(=O)Nc3cccc(-c4cccc(Cl)c4)c3)CC2)o1	10µM*	41.7	u	u	u
Cc1c(Cl)cccc1-n1ncc(C(=O)N2CCOCC2)c1C1CCN(C(=O)OC(C)(C)C)CC1	x	8.7	-24.2%[46.1 µM]	x	-13.3%
Cc1nnc(NC(=O)CSc2nccn2Cc2ccc(Cl)cc2)s1	x	2.0	1.1%[46.1 µM]	x	-0.6%
